From PubChem BioAssay
MRP1 act – H69AR viability gain despite doxorubicin, primary screen, MRP-1 activator project, H69AR cells, CellTiter-Glo; 0.61% of 140,000 active; viability rescue; viability increase, % at 10 µM;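 active means viability gain under doxorubicin at or above a set limit, the compound median plus 3 SD, cut at about 4.7% in these data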;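 further: MRP-1 overexpressing cells given doxorubicin 25 µM after compound pretreatment; 18-22 h compound pretreatment then 72 h with doxorubicin before readout; 0% = doxorubicin-only wells and 100% = vehicle-treated cells without doxorubicin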
CYP2C9 inh – blockers of cytochrome P450 2C9 activity – biochemical, luminescence, ADME assay, primary screen; CYP2C9 Supersomes, luciferin-H conversion; inhibition, % at 5 µM; 20% of 96,000 active;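 active means blocking of liver enzyme CYP2C9 beyond about 50% at 5 µM, limit read from the data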
Target sequence (P11712 whole entry, looked up): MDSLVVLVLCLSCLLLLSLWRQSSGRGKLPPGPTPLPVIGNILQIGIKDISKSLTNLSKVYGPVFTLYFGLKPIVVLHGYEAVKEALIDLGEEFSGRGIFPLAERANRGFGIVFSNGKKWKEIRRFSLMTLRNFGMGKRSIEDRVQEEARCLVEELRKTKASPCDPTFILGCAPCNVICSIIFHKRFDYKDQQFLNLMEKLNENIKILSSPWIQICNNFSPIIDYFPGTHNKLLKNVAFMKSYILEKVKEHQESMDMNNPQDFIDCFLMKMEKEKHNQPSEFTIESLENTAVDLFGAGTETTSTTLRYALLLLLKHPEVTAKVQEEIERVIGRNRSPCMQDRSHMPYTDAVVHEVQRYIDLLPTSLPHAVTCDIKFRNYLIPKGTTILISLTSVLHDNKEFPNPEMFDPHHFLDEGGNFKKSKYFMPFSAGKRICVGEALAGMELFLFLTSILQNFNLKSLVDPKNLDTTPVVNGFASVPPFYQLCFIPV
CYP2C19 inhib – blockers of cytochrome P450 2C19 activity – biochemical, luminescence, ADME assay, primary screen; inhibition, % at 5 µM; CYP2C19 Supersomes, luciferin-H EGE luminescence, 30 min; AID 778, 2007; P33261; 21% of 96,000 active;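 active means CYP2C19 inhibition above a set limit at 5 µM in the primary screen, cut at about 50% in these data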;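 further: plate controls were negative control wells for no effect and 2.5 mM tranylcypromine positive control for full effect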
MRP resist rev – reversal of MRP1-mediated doxorubicin resistance, primary screen, H69AR cells, doxorubicin co-treatment; differential viability (reversal), % at 10 µM; 0.04% of 85,000 active; H69AR cells + 2 uM doxorubicin, CellTiter-Glo, 72 h;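 active means viability drop by adding the cancer drug above about 55%, with treated viability meeting a 40% cutoff, limit read from the data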;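 further: viability without doxorubicin minus viability with 2 µM doxorubicin for each compound; larger differential means the compound sensitizes cells more to doxorubicin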
CYP2C9 activ – human CYP2C9 activators, primary screen, biochemical, luminescence; Cytochrome P450 2C9 (Homo sapiens), P11712; recombinant CYP2C9, luciferin-H conversion; active compounds read high; factor 1 = untreated enzyme, 0 = blocked; activation factor at 5 µM; 1.4% of 96,000 active;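 active means activation factor of 2 or more for CYP2C9 at a 5 µM dose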;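 further: 0 = sulfaphenazole-blocked wells and 1 = vehicle-only wells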
CYP2C19 activ – human CYP2C19 activators, primary screen, biochemical, luminescence; recombinant CYP2C19, luciferin-H EGE luminescence; active compounds read high; 0 = fully inhibited enzyme, 1 = untreated enzyme; activation factor at 5 µM; 96,000 tested, under 10 active; AID 1025, 2008;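 active means activation factor of at least 2 at 5 µM in the primary screen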;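 further: 0 = wells with 2.5 mM tranylcypromine and 1 = vehicle-only wells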
* marks the source's active call; other numbers are inactive results; x = no result shown. The list is not random: actives were taken first. Their share in the collection is about 21%.

SMILES | MRP1 act | CYP2C9 inh | CYP2C19 inhib | MRP resist rev | CYP2C9 activ | CYP2C19 activ
Cc1noc(C)c1C(=O)N1CCC(Cc2ccccc2)CC1 | -3 | 73* | 99* | 6 | 0.3 | 0
Cc1c(C#N)c2ccccc2n1CC(=O)N1CCCc2ccccc21 | -4 | 92* | 32 | -28 | 0.1 | 0.7
O=c1ccc(NS(=O)(=O)c2ccccc2)cn1Cc1ccc(Cl)c(Cl)c1 | -2 | 79* | 98* | x | 0.2 | 0
COc1ccc(CCCc2nnc(SCC(=O)Nc3cccc(C)c3)o2)cc1 | -1 | 64* | 54* | 6 | 0.4 | 0.5
Cc1[nH]c2ccccc2c1C(=O)C(=O)NCCC1=CCCCC1 | 12* | x | x | x | x | x
Cc1ccc(C(=O)CSc2nc3ccccc3c(=O)[nH]2)cc1 | -1 | 75* | 43 | 1 | 0.3 | 0.6
Nn1cc(-c2ccccc2)nc1SCC(=O)NCCN1C(=O)CSC1=O | -1 | 16 | 60* | -3 | 0.8 | 0.4
Cc1cc(-c2csc(N)n2)c(C)n1CCc1ccccc1 | 0 | 66* | 84* | -30 | 0.3 | 0.2
CC(C)C(=O)Nc1ccc(C(=O)c2ccccc2)cc1 | -1 | x | x | 17 | x | x
O=C(c1ccc(Cl)c(S(=O)(=O)N2CCCCCC2)c1)N1CCN(c2ccccn2)CC1 | -1 | 57* | 25 | x | 0.4 | 0.7
Cc1ccc(CCNC(=O)CN(C)S(=O)(=O)c2cnc[nH]2)cc1 | 2 | x | x | x | x | x
CC(C)CC(COCc1ccc(Cl)cc1)N1CCN(C(=O)c2ccc(Cl)cc2Cl)CCC1=O (stereo unspecified) | -4 | x | x | x | x | x
COc1cc(NC(=O)c2ccc(-c3ccc(Br)cc3)o2)ccc1NC(=O)C(C)C | 2 | 43 | 54* | -9 | 0.6 | 0.5
COCCN(C(=O)CCC(=O)Nc1ccccn1)C(C(=O)NC1CCCC1)c1ccc(OC)cc1 (stereo unspecified) | -1 | x | x | -31 | x | x
COC(=O)c1ccc(C(=O)OC)c(N)c1 | 1 | 10 | 17 | -1 | 0.9 | 0.8
Cn1c(NCc2cccs2)nc2ccccc21 | -1 | 3 | 52* | 5 | 1 | 0.5
COCCn1c(SCC(=O)Nc2ccc(Cl)c(S(=O)(=O)N(C)C)c2)nc2ccccc21 | 1 | 87* | 27 | x | 0.1 | 0.7
Cc1ccc(-c2c(C#N)c(N)nc3c2CCCCC3)o1 | -3 | 50* | 53* | 3 | 0.5 | 0.5
COc1ccc(-n2nc(C(=O)NCC(=O)NCC3CCCO3)c3ccccc3c2=O)c(OC)c1 (stereo unspecified) | -2 | 37 | -6 | 1 | 0.6 | 1.1
Cc1cc(C(=O)CSc2nnc(-c3cccs3)o2)c(C)n1-c1ccccc1 | -4 | 89* | 66* | 10 | 0.1 | 0.3
CN1CCN(C(=S)NC(=O)/C=C/c2cccc3ccccc23)CC1 | -5 | -201 | 39 | x | 3* | 0.6
CCC(C(=O)N1CCN(c2cccc(Cl)c2)CC1)c1ccccc1 (stereo unspecified) | 0 | 100* | 95* | -6 | 0 | 0
O=C(CSc1nnnn1-c1cccc2c1CCCC2)N1CCCC1 | -2 | x | x | 14 | x | x
COCCn1nnnc1CN1CCC(O)(c2cccc(C(F)(F)F)c2)CC1 | 0 | 5 | 32 | 15 | 0.9 | 0.7
O=C(COC(=O)c1ccc([N+](=O)[O-])s1)Nc1ncc(C(F)(F)F)cc1Cl | 1 | x | x | x | x | x
SMILES | MRP1 act | CYP2C9 inh | CYP2C19 inhib | MRP resist rev | CYP2C9 activ | CYP2C19 activ
O=C(O)c1n[nH]c2c1CCCC2 | -3 | -108 | 5 | 12 | 2.1* | 1
COc1ccc(OC(=O)c2cc(S(=O)(=O)N3CCCC3)ccc2Cl)cc1 | -1 | 21 | 25 | 3 | 0.8 | 0.7
O=S(=O)(Nc1cccc(-c2cn3cccnc3n2)c1)c1ccc(-c2ccccc2)cc1 | -1 | 100* | 81* | x | 0 | 0.2
O=C(CSc1oc(-c2cccs2)nc1S(=O)(=O)c1ccc(F)cc1)NCC1CCCO1 (stereo unspecified) | -3 | 50 | 64* | -13 | 0.5 | 0.4
O=C(CNC(=O)c1ccc(N2C(=O)c3ccccc3C2=O)cc1)OCC(=O)c1ccc(Cl)cc1 | 1 | x | x | x | x | x
Cc1ccc(-c2noc(C3CCCN(C(=O)c4ccccc4)C3)n2)o1 (stereo unspecified) | -1 | 24 | 13 | -2 | 0.8 | 0.9
Cc1ccc(N(CC(O)CN2CCOCC2)S(=O)(=O)c2ccc3ccccc3c2)cc1 (stereo unspecified) | -4 | 52* | 19 | -5 | 0.5 | 0.8
O=C(COc1ccc(Cl)cc1Cl)NC1CCSC1=O (stereo unspecified) | 2 | 60* | 96* | -5 | 0.4 | 0
CCN(CC)S(=O)(=O)c1ccc(-c2nnc(SCc3nnc(-c4ccc(C)cc4)o3)o2)cc1 | 0 | -6 | -3 | -2 | 1.1 | 1
O=C(CSc1nnc(-c2ccco2)o1)N1c2ccccc2CCc2ccccc21 | -1 | 97* | 89* | 4 | 0 | 0.1
CC(C)(C)c1ccc(S(=O)(=O)NCC(=O)Nc2sc3c(c2C(N)=O)CCCC3)cc1 | -1 | 55* | 6 | x | 0.4 | 0.9
O=c1cc(/C=C/c2c(F)cccc2Cl)[nH]c2ccccc12 | 2 | x | x | x | x | x
COc1ccccc1OCC(=O)NCc1cccs1 | 0 | 9 | 59* | 4 | 0.9 | 0.4
NC(=O)c1ccc(Sc2nnc(-c3cccs3)n2CC2CCCO2)c([N+](=O)[O-])c1 (stereo unspecified) | -4 | x | x | x | x | x
CC(=O)c1c(C)[nH]c(C(=O)OC(C)C(=O)Nc2cc(S(=O)(=O)N3CCCCC3)ccc2Cl)c1C (stereo unspecified) | -3 | x | x | x | x | x
Cc1cc(C)c(OCC(=O)Nc2cccc(NC(=O)c3ccco3)c2)c(Br)c1 | -3 | 74* | 96* | -17 | 0.3 | 0
O=C(CSc1nnc(-c2ccccc2NC(=O)c2ccccc2)o1)OC1CCCCC1 | x | x | x | -5 | x | x
CC(/C=C/c1cccc([N+](=O)[O-])c1)=N\NC(=O)c1ccncc1 | -4 | x | x | x | x | x
O=C(CSc1nnc(-c2ccc(OC(F)F)cc2)o1)NC(=O)NCc1ccco1 | -2 | -3 | -13 | -4 | 1 | 1.1
O=C(Oc1ccc2c3c(c(=O)oc2c1)CCCC3)c1ccco1 | 0 | -114 | 24 | 21 | 2.1* | 0.8
O=C(Cn1nc(Cc2ccncc2)c2ccccc2c1=O)N1CCN(C(=O)c2ccco2)CC1 | -2 | 64* | 34 | -13 | 0.4 | 0.7
CCC(Sc1nc2n[nH]c(C)c2c(=N)n1-c1cc(Cl)ccc1C)C(=O)N1CCOCC1 (stereo unspecified) | -1 | x | x | 1 | x | x
Cc1occc1C(=O)N1CCN(S(C)(=O)=O)CC1 | -2 | x | x | x | x | x
C=CCn1c(SCc2ccc(C#N)cc2)nnc1-c1cccc(Cl)c1 | 0 | 64* | 97* | 9 | 0.4 | 0
COc1ccc(C(=O)c2ccccc2)c2c(O)ccc(C(=O)c3ccccc3)c12 | -4 | 44 | -29 | 1 | 0.6 | 1.3
COc1cc(S(=O)(=O)NC2CCCCC2)ccc1Cl | -2 | x | x | 0 | x | x
CCSc1nnc(-c2ccc(Cl)cc2)c2ccccc12 | 1 | 20 | 16 | x | 0.8 | 0.8
